We go through 40 compounds from PubChem BioAssay (NCATS).

Structures are written as SMILES. Records with an inconclusive call do not appear. Entries that show only a call come without a potency. Values without a mark were called inactive. Active and inactive are the calls of the source. The call rests on the fitted dose curve; in most records, active means well fitted inhibition curve with a large enough effect; inconclusive means small, poorly fitted or top-dose-only effect; inactive means no such curve, though single readings can be large or run the other way.

The target of this experiment is Retinaldehyde dehydrogenase 3 (Homo sapiens) (UniProt P47895). The experiment in a line: qHTS for Inhibitors of the Aldehyde Dehydrogenase Family (ALDH1A3) Primary screen (AID 2061315). The note with it: ALDH inhibition qHTS; series mostly up to 56 µM.
Turning to `Cc1cc(/C=C/C#N)cc(C)c1Nc1nc(Nc2ccc3n[nH]nc3c2)c2[nH]cnc2n1`, the Potency result is “inactive”.

Regarding `C=C1C(=O)O[C@H]2C1[C@H](OC(=O)/C(=C/CO)COC(=O)/C(C)=C/CO)CC(=C)[C@@H]1CC(=O)[C@@H](C)[C@@H]12` (stereo not given in full), the Potency result was “inactive”.

Consider `O=c1c2ccccc2nc2sc(NS(=O)(=O)c3ccc4c(c3)CCC4)nn12`, for which the Potency result is “inactive”.

In the case of `O=C(Cc1ccc(Cl)c(Cl)c1)Nc1ccc(S(=O)(=O)Nc2cncnc2)cc1`, the Potency result is “inactive”.

Regarding `C/C=C/C1=CC2=C(CO1)C(=O)C(C)(OC(=O)c1c(C)cc(O)cc1OC)C(O)C2` (stereo not given), the Potency result is “inactive”.

In the case of `N#Cc1c(-c2ccc(C(F)(F)F)cc2)no[n+]1[O-]`, the Potency entry was “inactive”.

With `Cc1cccc(N2CCN(C(=S)Nc3cc(C)ccn3)CC2)c1`, the Potency entry is “inactive”.

For `Cc1ccc(NS(=O)(=O)c2cc3c(cc2-c2ccsc2)NC(=O)CO3)cc1C`, the Potency entry was “inactive”.

Turning to `CC(C)c1cccc(-n2cnc3cc(C(=O)N4CCCCC4)ccc32)c1`, the Potency result was “inactive”.

Consider `CN1CCN(c2ccc(CNc3nn4c(=O)c5ccccc5nc4s3)cc2)CC1`, for which the Potency entry is “inactive”.

Take `NC(=O)C1CCN(c2ncnc(-c3ccc4c(c3)OCCCO4)n2)CC1`: the Potency entry was “inactive”.

On to `CC(C)(C)OC(=O)N[C@@H](Cc1ccc(O[S+](=O)([O-])c2cccc3cnccc23)cc1)C(=O)N1CCN(Cc2ccccc2)CC1`, for which the Potency entry is “inactive”.

As for `Cc1cccc(CNc2ccnc(-c3ccc4ccccc4c3)n2)c1`, the Potency result was “inactive”.

Take `CC(C)(C)OC(=O)N1CCN(c2ccc(OCc3ccc(-c4ccc(C#N)cc4)o3)cc2)CC1`: the Potency result is “inactive”.

Turning to `CC(C)c1ccc(-n2ncc3c(=O)n(CC(=O)Nc4cc(F)ccc4Cl)cnc32)cc1`, the Potency entry is “inactive”.

For the compound `NC(=O)c1cccc(-c2cc(O)cc(OC(=O)NC3CCCCC3)c2)c1`, the Potency result was “inactive”.

For `CC1=C(C(=O)Nc2ccon2)C(c2nn(C)cc2Cl)N=C(Nc2nc3ccccc3o2)N1` (stereo not given), the Potency entry is “inactive”.

For `CN(C)c1cccc(-c2ncnc(N3CCC(C(N)=O)CC3)n2)c1`, the Potency entry was “inactive”.

As for `COc1cc(O)c([C@H](CC(=O)N2CC(C)CC(C)C2)c2ccc3c(c2)OCO3)c(OC)c1` (stereo not given in full), the Potency entry is “inactive”.

For `COc1cccc(CNc2ccc(S(=O)(=O)Nc3cccs3)cc2)c1O`, the activity change, negative = inhibition was -2.44% [at 11.2 µM].

As to `CC(O)c1ccc(-c2ccc3ncnc(NCC4CCCO4)c3c2)o1` (stereo not given), the Potency entry is “inactive”.

In the case of `Cc1ccc([S+](=O)([O-])Nc2nn3c(=O)c4ccccc4nc3s2)cc1C`, the Potency entry is “inactive”.

Turning to `O=c1c2ccccc2nc2sc(NCc3ccc(Sc4ccccc4)cc3)nn12`, the Potency result was “inactive”.

Consider `Cc1cc(C)n2ncc(C(=O)Nc3ccccc3)c2n1`, for which the Potency entry is “inactive”.

On to `O=C1c2ccccc2NC(c2ccc(-c3cccc(Cl)c3)o2)N1O` (stereo not given), for which the Potency entry is “inactive”.

For `CSC(Cc1ccc(Cl)cc1)C(=O)Nc1ccc(Cl)cc1C(=O)O` (stereo not given), the Potency result is “inactive”.

For the compound `O=C(O)c1ccc(CSc2nnc(-c3cccc([S+](=O)([O-])N4CCCC4)c3)n2-c2ccccc2)cc1`, the Potency entry was “inactive”.

Take `O=C(Cc1nnc(-c2ccncc2)s1)Nc1ccc(F)c(C(F)(F)F)c1`: the Potency entry is “inactive”.

With `Cc1cc(C)nc(NC(=S)N2CCN(c3cc(C(F)(F)F)nc4ccc(C(F)(F)F)cc34)CC2)c1`, the Potency result was “inactive”.

Turning to `CCOC(=O)c1nn(-c2ccc(OC)cc2)c(=O)c2c(N)scc12`, the Potency entry is “inactive”.

As for `FC(F)(F)c1ccccc1-c1nc(NCc2ccc(-c3ccc(Cl)c(Cl)c3)cc2)c2ccccc2n1`, the Potency entry was “inactive”.

In the case of `CCCC(C)NC(=O)Cn1nc(-c2ccc(C)cc2)ccc1=O` (stereo not given), the Potency result is “inactive”.

In the case of `Cc1c(P(=S)(c2ccccc2)c2ccccc2)c2ccccc2n1C/C=C/c1ccccc1`, the Potency result was “inactive”.

Consider `O=S1(=O)N=C(Oc2ccc(Br)cc2)c2ccccc21`, for which the Potency entry was “inactive”.

`Cc1ccc2nc3sc(C(=O)Nc4ccc(F)cc4)cc3cc2c1`: the Potency result was “inactive”.

On to `Cc1ccc(N2CCN(C(=S)Nc3cc(C)ccn3)CC2)cc1`, for which the Potency result is “inactive”.

Take `CC(=O)Nc1sc2c(c1-c1cc3ccccc3s1)CCNC2`: the Potency result was “inactive”.

`Cc1ccc(NS(=O)(=O)c2ccc(-c3ccccc3)cc2)cc1C`: the Potency entry was “inactive”.

Consider `COc1ccc(C2c3ccc(OCc4ccccc4)cc3Oc3ncn(CCN4CCOCC4)c(=N)c32)cc1OC` (stereo not given), for which the Potency entry is “inactive”.

In the case of `CN(CC(=O)Nc1ccc(N2CCOCC2)cc1)Cc1cccc2ccccc12`, the Potency entry was “inactive”.
